According to PubChem BioAssay (EPA / NIEHS):
Active and inactive are the calls of the source. Rule for the calls: active = hit-call score of the fitted dose curve at least 0.9, where 1 is the maximum; inactive = score below 0.9.

read-out: Human Leukocyte Antigen - DR isotype (HLADR), HLA-DRA (gene 3122); assay: BSK_3C_HLADR: BioMAP Diversity Plus: 3C Assay for Human Leukocyte Antigen - DR isotype (HLADR) Biomarker Activity (AID 2283019); conditions: primary human endothelial cells (HUVEC); actives raise or lower the signal;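 for outcome: ELISA of cell-surface HLA-DR on HUVEC 24 h after dosing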
Outline: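 Compound added to primary HUVEC cultures, 24 h incubation, then HLA-DR determined by ELISA; endpoint derived by bidirectional fitting relative to DMSO negative control.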

| Compound | AC50 | outcome |
| --- | --- | --- |
| CC1(C)CCC(=Cc2ccc(Cl)cc2)C1(O)Cn1cncn1 (stereo unspecified) | 5.3 µM (active) |  |
| Cc1cc(C)nc(Nc2ccccc2)n1 | 16.6 µM (active) |  |
| N#Cc1c[nH]cc1-c1cccc2c1OC(F)(F)O2 | 20 µM (active) |  |
| COc1cc(Cl)c(OC)cc1Cl |  | inactive |
| CC(C)NC(=O)N1CC(=O)N(c2cc(Cl)cc(Cl)c2)C1=O |  | inactive |
| CCCCC(C#N)(Cn1cncn1)c1ccc(Cl)cc1 (stereo unspecified) |  | inactive |
| CC(C)C1(C)N=C(c2ncccc2C(=O)O)NC1=O (stereo unspecified) |  | inactive |
| CC1(C)C(C=C(Cl)Cl)C1C(=O)OC(C#N)c1cccc(Oc2ccccc2)c1 (stereo unspecified) |  | inactive |
| CCCCC(O)(Cn1cncn1)c1ccc(Cl)cc1Cl (stereo unspecified) | 20 µM (active) |  |
| Cc1nc(N(C)C)nc(OC(=O)N(C)C)c1C |  | inactive |
| Clc1nc(Cl)nc(Nc2ccccc2Cl)n1 |  | inactive |
| COC(=O)N(C(=O)N1CO[C@@]2(C(=O)OC)Cc3cc(Cl)ccc3C2=N1)c1ccc(OC(F)(F)F)cc1 |  | inactive |
| Nc1c(Cl)c(F)nc(OCC(=O)O)c1Cl |  | inactive |
| CCOP(=O)(OCC)Oc1nc(Cl)c(Cl)cc1Cl | 24.6 µM (active) |  |
| COc1ccc(-c2ccccc2)cc1NNC(=O)OC(C)C |  | inactive |

read-out: Interleukin-8 (IL8), CXCL8 (gene 3576); assay: BSK_3C_IL8: BioMAP Diversity Plus: 3C Assay for Interleukin-8 (IL8) Biomarker Activity (AID 2283020); conditions: primary human endothelial cells (HUVEC); actives raise or lower the signal
Outline: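 ELISA read-out of IL-8 from human umbilical vein endothelium, measured 24 h after chemical dosing. Activity is expressed relative to DMSO negative control, with both increases and decreases fitted.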

| Compound | outcome | AC50 |
| --- | --- | --- |
| CC(C)Nc1nc(Cl)nc(NC(C)C)n1 | inactive |  |
| OC(c1ccc(Cl)cc1)(c1ccc(Cl)cc1)C(Cl)(Cl)Cl |  | 15.3 µM (active) |
| CNC(=O)N(C)c1nnc(C(C)(C)C)s1 | inactive |  |
| Cn1c(-c2ccccc2)cc(-c2ccccc2)[n+]1C | inactive |  |
| CC1(C)C(C(=O)OC(C#N)c2cccc(Oc3ccccc3)c2)C1(C)C (stereo unspecified) | inactive |  |
| CCC(C)n1c(=O)[nH]c(C)c(Br)c1=O (stereo unspecified) | inactive |  |
| COCC(=O)N(c1c(C)cccc1C)C(C)C(=O)OC (stereo unspecified) | inactive |  |
| CSC(=O)c1c(C(F)F)nc(C(F)(F)F)c(C(=O)SC)c1CC(C)C |  | 32.4 µM (active) |
| COP(=S)(OC)SCn1nnc2ccccc2c1=O | inactive |  |
| CCOc1nc(F)cc2nc(S(=O)(=O)Nc3c(Cl)cccc3Cl)nn12 | inactive |  |
| COC(=O)NS(=O)(=O)c1ccc(N)cc1 | inactive |  |
| Cc1ccc(N=CN(C)C=Nc2ccc(C)cc2C)c(C)c1 |  | 31.6 µM (active) |
| Clc1cccc(C(Cl)(Cl)Cl)n1 | inactive |  |
| O=C(O)c1c(Cl)ccc2cc(Cl)cnc12 | inactive |  |
| CC(C)(C)C(=O)C(Oc1ccc(Cl)cc1)n1cncn1 (stereo unspecified) | inactive |  |
| CN=C=S | inactive |  |
| CCOP(=S)(OCC)Oc1nc(Cl)n(C(C)C)n1 | inactive |  |
| Nc1cnn(-c2ccccc2)c(=O)c1Cl | inactive |  |

| Compound | outcome | AC50 |
| --- | --- | --- |
| CC1(C)CON(Cc2ccccc2Cl)C1=O | inactive |  |
| CCCC(=NOCC)C1=C(O)CC(CC(C)SCC)CC1=O (stereo unspecified) | inactive |  |
| CO/N=C(/C1=NOCCO1)c1ccccc1Oc1ncnc(Oc2ccccc2Cl)c1F |  | 20 µM (active) |
| CC1(C)CCC(=Cc2ccc(Cl)cc2)C1(O)Cn1cncn1 (stereo unspecified) | inactive |  |
| Cc1cc(C)nc(Nc2ccccc2)n1 | inactive |  |
| N#Cc1c[nH]cc1-c1cccc2c1OC(F)(F)O2 |  | 8.82 µM (active) |
| COc1cc(Cl)c(OC)cc1Cl | inactive |  |
| CC(C)NC(=O)N1CC(=O)N(c2cc(Cl)cc(Cl)c2)C1=O | inactive |  |
| CCCCC(C#N)(Cn1cncn1)c1ccc(Cl)cc1 (stereo unspecified) | inactive |  |
| CC(C)C1(C)N=C(c2ncccc2C(=O)O)NC1=O (stereo unspecified) | inactive |  |
| CC1(C)C(C=C(Cl)Cl)C1C(=O)OC(C#N)c1cccc(Oc2ccccc2)c1 (stereo unspecified) | inactive |  |
| CCCCC(O)(Cn1cncn1)c1ccc(Cl)cc1Cl (stereo unspecified) | inactive |  |
| Cc1nc(N(C)C)nc(OC(=O)N(C)C)c1C | inactive |  |
| Clc1nc(Cl)nc(Nc2ccccc2Cl)n1 | inactive |  |
| COC(=O)N(C(=O)N1CO[C@@]2(C(=O)OC)Cc3cc(Cl)ccc3C2=N1)c1ccc(OC(F)(F)F)cc1 | inactive |  |
| Nc1c(Cl)c(F)nc(OCC(=O)O)c1Cl | inactive |  |
| CCOP(=O)(OCC)Oc1nc(Cl)c(Cl)cc1Cl |  | 20 µM (active) |
| COc1ccc(-c2ccccc2)cc1NNC(=O)OC(C)C | inactive |  |
